HCV inh – HCV inhibition; Huh7.5.1 HCVcc-Cre infection, luciferase reporter, 44 h; Potency, µM (highest dose often 41.8 µM), for inactives: at the highest dose activity change, negative = inhibition, actives largely listed as inhibitors; actives 3.4% (n = 340,000); AID 651820; active = well fitted inhibition curve with a large enough effect; inconclusive = small, poorly fitted or top-dose-only effect, or another doubt; inactive = no such curve, though single readings can be large or run the other way; note: potency is the fitted concentration of half-maximal effect
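Compounds are dispensed onto cells plated 4 h earlier at 1,000 per well, with HCVcc-Cre virus (about 0.5 moi) added next. Following 44 h of culture, luminescent signal is measured for 15 sec after 15 min with substrate at room temperature.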
MARV entry inh – inhibitors of Marburg virus binding or cell entry | Marburg virus pseudotyped entry inhibition, cell reporter | AID 540276 | actives 1.8% (n = 300,000) | Potency, µM (top dose mostly 37.8 µM), inactives show at the top dose activity change, negative = inhibition, hits mostly inhibitors; calls by dose curve; tested in HEK293 cells; note: potency is the fitted concentration of half-maximal effect
HCMV inh – inhibitors of human cytomegalovirus. HFF cells, HCMV-luciferase reporter, 72 h; stronger effect = lower value. activity change, negative = inhibition, % at 57.5 µM. actives 4.5% (n = 410,000). AID 1259415; in the data active = activity change below about -60%; inconclusive = no clear call, values can overlap the other calls; inactive = above about -39%
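Compounds were evaluated in HFFs infected with an HCMV luciferase reporter virus (MOI 1 PFU/cell). Luciferase in lysates collected 72 h post infection served as the replication measure.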
LASV entry inh – inhibitors of Lassa virus binding or cell entry; Potency, µM (titrated, usually from 37.9 µM), without a hit: at the top dose activity change, negative = inhibition, hits mostly inhibitors; actives 1.2% (n = 300,000); Lassa virus pseudotype entry inhibition, cell reporter; calls by dose curve; tested in HEK293 cells; note: potency is the fitted concentration of half-maximal effect; nearly all actives have a fitted effect of over 50% in size
FMDV antiviral – antivirals against foot and mouth disease virus; AID 1159524; Potency, µM (series often up to 57.9 µM), inactives show top-dose activity change, negative = inhibition, usual class: inhibitors; actives 1.2% (n = 410,000); FMDV antiviral cell-based qHTS; calls by dose curve; tested in HEK293T cells; note: read-out not given here; potency is the fitted concentration of half-maximal effect; nearly all actives have a fitted effect of over 45% in size
The depositor's hits bear a star; ? = inconclusive; . = no result shown; + = active, no number; [ ] = remark or other dose. Most compounds without a hit are left out; they make up all but 7.9% or so of the library. % is set by controls: 0 for no effect and ±100 for the full control effect.

SMILES | HCV inh | MARV entry inh | HCMV inh | LASV entry inh | FMDV antiviral
CCCCCC(=O)N(c1ccc(OCC)cc1)S(=O)(=O)c1ccc2c(c1)n(C)c(=O)n2C | . | ? | -1 | -9%[46.1 µM] | ?
CC1=C(C(=O)N(C(C)C)C(C)C)CC(CC(=O)NCCc2ccccn2)C(=O)N1CCCN1CCCC1=O (stereo not drawn) | . | . | 19 | . | -8%
CCOc1ccc(CNC(=O)c2ccc3nc(CC)c(CC)nc3c2)cc1 | . | . | 29 | -2%[46.1 µM] | 4%
CCn1cc2nc(SCC(=O)Nc3cc(OC)ccc3OC)n(Cc3ccc(Cl)cc3)c(=O)c2n1 | . | 13µM* | 3 | -2%[46.1 µM] | -5%
O=c1c2c(nc3c(-c4ccccc4)c[nH]n13)CCC2 | ? | -15% | -16 | -8% | .
CCCCC(=O)N(C)c1c(CC)nc2c(OCCC3CCCCC3)cccn12 | . | . | -98* | . | ?
CC(C)Cn1cc(NC(=O)NCc2ccccc2)c2ccccc2c1=O | . | . | 7 | ? | 22%
CCOCCCNC(=O)c1ccc2c(c1)NC(=O)C(CS(=O)(=O)Cc1ccc(F)cc1Cl)N2 (stereo not drawn) | . | . | -15 | 26%[46.1 µM] | ?
CCc1nc2c(OCCn3cccc3)cccn2c1N(C)C(=O)c1cccs1 | . | . | -17 | . | -27%
COC(=O)Nc1nc2ccc(S(=O)c3ccccc3)cc2[nH]1 (stereo not drawn) | . | . | -25 | . | -10%
COc1ccc(S(=O)(=O)N2CCCCCC2)cc1NC(=O)CN(C)Cc1ccc2c(c1)OCO2 | 11µM* | . | ? | . | -15%
O=C(CN1C(=O)C2CC=CCC2C1=O)Nc1nc(-c2ccc(F)c(F)c2)cs1 (stereo not drawn) | 10µM* | . | -32 | . | ?
COc1cccc(N2CC(NC(=O)/C=C\c3ccc4c(c3)OCO4)CC2=O)c1 (stereo not drawn) | . | . | -9 | -4%[46.1 µM] | -24%
Cc1cc(C)n2c(Nc3c(C)cccc3C)c(-c3ccccn3)nc2n1 | . | . | -69* | . | ?
CCN(CC)S(=O)(=O)c1cc(NC(=O)c2ccccc2OCc2c(C)noc2C)ccc1C | -29% | ? | 48 | 11µM* | 19%
CC12C=C(C=Cc3ccc(C(F)(F)F)cc3)C(C)(C1)C(c1ccc(C(F)(F)F)cc1)CC2=O (stereo not drawn) | . | 6%[14.2 µM] | . | . | .
COc1cccc(C(=O)NC(=NCCc2c[nH]c3ccc(OC)cc23)Nc2nc(C)cc(C)n2)c1 | . | ? | -31 | ? | -13%
CCOC(=O)C1=C(C)NC(=S)NC1c1ccc(-c2ccc(Cl)cc2)o1 (stereo not drawn) | ? | 13µM* | -32 | -5% | ?
O=C(C[n+]1ccc(C(=O)c2ccccc2)cc1)Nc1ccc(C(F)(F)F)cc1 | 2µM* | ? | -4 | 15%[46.1 µM] | -6%
CCOC(=O)c1c(NC(=O)Cc2ccccc2)sc2c1CCN(C)C2 | ? | . | -20 | . | -1%
CCN(CC)S(=O)(=O)c1ccc(N2CCCCC2)c(C(=O)Nc2ccccc2N2CCOCC2)c1 | 5.6µM* | 5.6µM* | ? | 10µM* | -8%
Cc1cccc(NC(=O)C2CCN(S(=O)(=O)c3cccc4nsnc34)CC2)c1C | . | 1%[46.1 µM] | -3 | -5%[46.1 µM] | -5%
CCN1CCCC1CNC(=O)c1cc2c(C)nc3ccccc3c2o1 (stereo not drawn) | ? | -36% | -16 | 8% | -16%
Cc1ccc(S(=O)(=O)CCC(=O)Nc2ccccc2Cl)cc1 | 5% | . | -27 | . | 18%
CCCOc1cccc(C(=O)Nc2cccc(NC(=O)c3ccco3)c2)c1 | 25µM* | 5%[46.1 µM] | -8 | -16% | -25%
SMILES | HCV inh | MARV entry inh | HCMV inh | LASV entry inh | FMDV antiviral
O=C(Nc1ccc(Oc2ncccn2)cc1)c1ccco1 | 7% | 9% | 48 | 8% | 14%
CCOC(=O)c1cnc2ccc(OCC)cc2c1NCc1ccccc1 | 10µM* | ? | -73* | ? | ?
COCCN1C(=O)NC(c2cccc(F)c2)C(C(=O)OC)=C1C (stereo not drawn) | . | 1%[14.2 µM] | . | . | .
O=S(=O)(NC1c2cccc3cccc(c23)C1Sc1ncccn1)c1ccc(Cl)cc1 (stereo not drawn) | ? | ? | -72* | ? | -20%
Cc1nn(Cc2c(F)c(F)c(F)c(F)c2F)c(C)c1NC(=O)c1ccc(COc2ccccc2Cl)cc1 | 2% | 2% | -5 | -7% | -25%
Cc1cccc(NC(=O)Cn2cc(C(=O)c3ccccc3)c3ccccc32)c1 | . | ? | -80* | ? | -21%
Cc1ccc(OC(C)C(=O)Nc2ccc(C)c(S(=O)(=O)Nc3ccc(C)cc3C)c2)cc1 (stereo not drawn) | ? | ? | 37 | 16µM* | -7%
C=C1C(=O)C23C(O)C1CCC2C12CCCC(C)(COC(C)=O)C1C(O)C3(O)OC2 (stereo not drawn) | 3.5µM* | ? | -2 | 11µM* | 3.5µM*
CCCCCOc1ccc(/C=C/C(=O)Nc2sc(C)c(C)c2C(=O)OCC)cc1OC | . | . | -2 | -19%[46.1 µM] | ?
O=C(COc1ccc2c3c(c(=O)oc2c1)CCCC3)N1CCN(c2ccc(F)cc2)CC1 | 10µM* | . | 0 | . | -26%
CCOc1ccc(NC(=O)Cn2cc(C(=O)c3ccccc3)c(=O)c3cc4c(cc32)OCCO4)cc1 | . | ? | -104* | -10%[46.1 µM] | ?
Cc1ccc(C)c(NC(=O)c2cnc(N3CCCC3)nc2C)c1 | . | . | -14 | ? | -13%
COc1ccc(CN(C)Cc2cc(=O)oc3cc(C)c(C(C)C)cc23)cc1OC | ? | ? | -12 | ? | ?
CC1=C(C(N)=O)C(c2ccc(C(C)C)cc2)n2nc(SCc3ccccc3)nc2N1 (stereo not drawn) | . | 26%[46.1 µM] | 3 | ? | -6%
CCOc1ccc(OCC(=O)NCCS(=O)(=O)N2CCN(c3ccc(OC)cc3)CC2)cc1 | . | . | -36 | 7%[46.1 µM] | 36%
CC(C)=CCCC(C)=CCON=C1C[C@@H](O)[C@@H](O)[C@@H]2[C@H]3C(=O)N(Cc4ccccc4)C(=O)[C@@H]3CC[C@@H]12 | . | 3%[14.2 µM] | . | . | .
O=C(CNC(=O)c1ccc(S(=O)(=O)N2CCCC2)cc1)N/N=C/c1c(Cl)cccc1Cl | ? | ? | -72* | ? | ?
COc1ccc(CCN2C(=O)N(c3ccc(F)cc3)C(=O)C2CC(=O)Nc2ccc(OC)cc2)cc1 (stereo not drawn) | . | ? | 12 | -21%[46.1 µM] | 20%
CN(C)CCCN1c2ccccc2CCc2ccc(Cl)cc21 | ? | 11µM* | -67* | ? | 0%
COc1cccc(C(=O)Nc2cc(-c3ccccc3)nn2-c2ccccc2)c1 | . | . | -1 | 20%[46.1 µM] | -17%
COc1ccc(-c2noc(-c3ccc(NCCc4ccccc4)c([N+](=O)[O-])c3)n2)cc1OC | . | 0%[46.1 µM] | 4 | 11%[46.1 µM] | 0%
CC(C)Cn1c(=O)c2sccc2n2c(CCCC(=O)NCC(C)c3ccccc3)nnc12 (stereo not drawn) | . | . | ? | ? | -17%
CC(=O)/C(C#N)=C1\NC(=O)C(Cc2cc(Cl)ccc2Cl)S1 (stereo not drawn) | -8% | . | -89* | . | 9%
Cc1ccc(C)c(NS(=O)(=O)c2ccc(-c3cnc(C4CC4)o3)cc2)c1 | ? | . | -82* | . | -16%
Cc1cccc(-n2c(Cc3ccccc3)nnc2SCc2ccc([N+](=O)[O-])cc2)c1 | ? | -18% | -70* | ? | -25%
O=C(N/N=C/c1cccc(O)c1)c1ccc2c(c1)OCCO2 | 8% | . | 157 | . | 57%
COc1ccc(C2=NOC(Cn3c(Cc4ccc(Cl)cc4)nc4c3c(=O)n(C)c(=O)n4C)C2)cc1 (stereo not drawn) | 1.4µM* | -8% | -9 | -2% | -20%

Source: PubChem BioAssay
